PubChem BioAssay AID1850 (Southern Research Specialized Biocontainment Screening …, 2009)
Screen size: about 310,000 compounds; about 1,000 (0.32%) were called active. No rule for the calls is given here. A selection follows. Entries with a potency or affinity are not part of this list.

assay: PhoP regulon inhibitors, Salmonella typhi PhoP promoter GFP reporter, confirmatory (AID 1850); settings: fluorescence, 4 h, at 50 µM, stronger effect = higher value;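 also: 0% = induced wells with vehicle and 100% = uninduced wells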

Row | SMILES | inhibition
1 | CCN1CCN(C(=O)CCS(=O)(=O)c2cc3c(cc2Cl)NC(=O)CO3)CC1 | 12.4% (inactive)
2 | CCn1c(C)cc(/C=C2/SC(=S)N(CC(=O)O)C2=O)c1C | 6.61% (inactive)
3 | O=C(Oc1cccc(NC(=O)c2ccco2)c1)c1cccc(S(=O)(=O)N2CCCCC2)c1 | 2.38% (inactive)
4 | N=c1n(CC(=O)c2cccs2)c2ccccc2n1Cc1ccccc1 | 11.7% (inactive)
5 | CCN(CC)CCn1c(=N)n(CC(=O)c2ccc(Br)s2)c2ccccc21 | 14.1% (inactive)
6 | Cn1c(=N)n(CC(=O)c2ccc(Br)s2)c2ccccc21 | -0.89% (inactive)
7 | CCn1c(=N)n(CC(=O)c2ccc(Br)s2)c2ccccc21 | 11.2% (inactive)
8 | CCc1cc(CNC(=O)C2CCC(=O)N(CCc3ccc(OC)cc3)C2)on1 (stereo unspecified) | -3.38% (inactive)
9 | CCOC(=O)C1=C(c2ccccc2)NC(N)=NC1c1ccc(OCc2ccc(Cl)cc2)c(OC)c1 (stereo unspecified) | 0.34% (inactive)
10 | CCOC(=O)C1=C(c2ccccc2)Nc2ncnn2C1c1ccc(C(=O)O)cc1 (stereo unspecified) | -0.92% (inactive)
11 | Cc1ccc(SCc2cc(=O)[nH]c(N3CCOCC3)n2)cc1 | 4.21% (inactive)
12 | C#CCOCCOCCOCCNc1nc(N2CCN(C(=O)CCCCCCCCCCNC(=O)[C@H](CCCCN)n3cc(CCO)nn3)CC2)nc(N2CCN(C(=O)CCCCCCCCCCNC(=O)[C@H](CCCCN)n3cc(CCCC(=O)O)nn3)CC2)n1 | -30.2% (inactive)
13 | C#CCOCCOCCOCCNc1nc(N2CCN(C(=O)CCCCCCCCCCNC(=O)[C@H](CCCCN)n3cc(CCCC(=O)O)nn3)CC2)nc(N2CCN(C(=O)CCCCCCCCCCNC(=O)[C@H](CCCN=C(N)N)n3cc(C[C@@H](C)CC)nn3)CC2)n1 | 13.7% (inactive)
14 | C#CCOCCOCCOCCNc1nc(N2CCN(C(=O)CCCCCCCCCCNC(=O)Cn3cc(C[C@@H](C)O)nn3)CC2)nc(N2CCN(C(=O)CCCCCCCCCCNC(=O)[C@H](CCCN=C(N)N)n3cc(C[C@@H](C)CC)nn3)CC2)n1 | 25.7% (inactive)
15 | C#CCOCCOCCOCCNc1nc(N2CCN(C(=O)CCCCCCCCCCNC(=O)[C@H](CCCCN)n3cc(C)nn3)CC2)nc(N2CCN(C(=O)CCCCCCCCCCNC(=O)[C@H](CCCCN)n3cc(CCCC(=O)O)nn3)CC2)n1 | -29.8% (inactive)
16 | C#CCOCCOCCOCCNc1nc(N2CCN(C(=O)CCCCCCCCCCNC(=O)[C@H](CCCCN)n3cc(C[C@@H](C)CC)nn3)CC2)nc(N2CCN(C(=O)CCCCCCCCCCNC(=O)[C@@H]([C@H](C)O)n3cc(C)nn3)CC2)n1 | 51.8% (inactive)
17 | C#CCOCCOCCOCCNc1nc(N2CCN(C(=O)CCCCCCCCCCNC(=O)[C@H](CCCCN)n3cc(CCCC(=O)O)nn3)CC2)nc(N2CCN(C(=O)CCCCCCCCCCNC(=O)[C@H](CCCCN)n3cc(CCCC(=O)O)nn3)CC2)n1 | 0.23% (inactive)
18 | C#CCOCCOCCOCCNc1nc(N2CCN(C(=O)CCCCCCCCCCNC(=O)[C@@H](CCSC)n3cc(CCO)nn3)CC2)nc(N2CCN(C(=O)CCCCCCCCCCNC(=O)[C@H](CCCN=C(N)N)n3cc(C[C@@H](C)CC)nn3)CC2)n1 | -10.5% (inactive)
19 | COc1ccccc1/C=N/NC(=O)c1nnn(-c2nonc2N)c1CSC1=NCCS1 | -3.46% (inactive)
20 | COc1cc(/C=C/C(=O)Nc2ccncc2)cc(OC)c1OC | 9.98% (inactive)
21 | Cc1nn(-c2ccccc2)c(N2CCCC2)c1/C=N/NC(=O)c1cc(-c2cccs2)nc2ccccc12 | -12.2% (inactive)
22 | CCOC(=O)C1(CCCc2ccccc2)CCN(C(=O)CCN2CCCCC2=O)CC1 | -9.1% (inactive)
23 | O=C(c1ccc(COc2ccccc2Cl)o1)N1N=C(C(F)F)CC1(O)C(F)F (stereo unspecified) | -0.36% (inactive)
24 | Cc1ccc(C(O)P(=O)(Oc2ccccc2)Oc2ccccc2)cc1 (stereo unspecified) | -35.5% (inactive)

Row | SMILES | inhibition
25 | COc1ccc(NC(=O)CCN2C(=O)C3CC=C(Cl)CC3C2=O)cc1 (stereo unspecified) | -3.04% (inactive)
26 | C#CCOCCOCCOCCNc1nc(N2CCN(C(=O)CCCCCCCCCCNC(=O)[C@H](CO)n3cc(CCCSC)nn3)CC2)nc(N2CCN(C(=O)CCCCCCCCCCNC(=O)[C@H](CCCN=C(N)N)n3cc(C[C@@H](C)CC)nn3)CC2)n1 | 25.4% (inactive)
27 | C#CCOCCOCCOCCNc1nc(N2CCN(C(=O)CCCCCCCCCCNC(=O)[C@@H](CCC(=O)O)n3cc(CCCCCN)nn3)CC2)nc(N2CCN(C(=O)CCCCCCCCCCNC(=O)[C@H](CCCCN)n3cc(C[C@@H](C)CC)nn3)CC2)n1 | -7.23% (inactive)
28 | C#CCOCCOCCOCCNc1nc(N2CCN(C(=O)CCCCCCCCCCNC(=O)[C@H](CO)n3cc(CCCSC)nn3)CC2)nc(N2CCN(C(=O)CCCCCCCCCCNC(=O)[C@H](CCCCN)n3cc(C[C@@H](C)CC)nn3)CC2)n1 | -5.02% (inactive)
29 | C#CCOCCOCCOCCNc1nc(N2CCN(C(=O)CCCCCCCCCCNC(=O)[C@@H](CCC(=O)O)n3cc(CCCCCN)nn3)CC2)nc(N2CCN(C(=O)CCCCCCCCCCNC(=O)[C@H](CO)n3cc(CCCCCN)nn3)CC2)n1 | -6.21% (inactive)
30 | C#CCOCCOCCOCCNc1nc(N2CCN(C(=O)CCCCCCCCCCNC(=O)Cn3cc(C[C@@H](C)O)nn3)CC2)nc(N2CCN(C(=O)CCCCCCCCCCNC(=O)[C@H](CCCCN)n3cc(C[C@@H](C)CC)nn3)CC2)n1 | 14.8% (inactive)
31 | C#CCOCCOCCOCCNc1nc(N2CCN(C(=O)CCCCCCCCCCNC(=O)[C@@H](CCC(=O)O)n3cc(CCCCCN)nn3)CC2)nc(N2CCN(C(=O)CCCCCCCCCCNC(=O)[C@H](CO)n3cc(CCCSC)nn3)CC2)n1 | -11.4% (inactive)
32 | CC1CCCN(C(=O)C23CCC(C)(C(=O)C2)C3(C)C)C1 (stereo unspecified) | -4.73% (inactive)
33 | COc1cc(CCC(=O)N2CC(C)OC(C)C2)cc(OC)c1OC (stereo unspecified) | -14.2% (inactive)
34 | CC(C)CN(C(=O)CN(C)C(=O)c1ccco1)c1c(N)n(CC(C)C)c(=O)[nH]c1=O | -1.06% (inactive)
35 | Cc1cc2oc(=O)cc(Cn3ncc(Cl)c(Cl)c3=O)c2cc1Cl | -3.81% (inactive)
36 | Cc1cccc(OCCNc2cc(N3CCN(C)CC3)ccc2[N+](=O)[O-])c1 | -4.31% (inactive)
37 | COC(=O)[C@@H](NC(=O)c1ccccc1)[C@@H](C)O | -3.17% (inactive)
38 | COc1cccc(CN2CC(C(=O)NC3CCC3)CCC2=O)c1 (stereo unspecified) | -3.12% (inactive)
39 | C/C(=N\Nc1ccccc1Cl)c1ccc(-n2ccnc2)cc1 | 7.81% (inactive)
40 | CCCCOC(=O)c1ccc(NC(=O)COC(=O)CSc2nc(C)cc(C)n2)cc1 | -5.18% (inactive)
41 | CN(C)CCC1Sc2ccccc2Oc2ccccc21 (stereo unspecified) | -1.34% (inactive)
42 | CNCCC1Sc2ccccc2Oc2ccccc21 (stereo unspecified) | 10.6% (inactive)
43 | COc1ccccc1NC(=O)CSc1nnc(CCC(=O)Nc2ccccc2F)n1C | -5.48% (inactive)
44 | Cc1ccc(C(=O)Nn2cnnc2)cc1 | -11.2% (inactive)
45 | O=C1NC(c2ccccc2)C(C(=O)c2cccs2)C(O)(C(F)(F)F)N1 (stereo unspecified) | 0.79% (inactive)
46 | O=C1NC(c2ccncc2)C(C(=O)c2cccs2)C(O)(C(F)(F)F)N1 (stereo unspecified) | 2.95% (inactive)
47 | CCOC(=O)C1C(c2cccs2)NC(=O)N(C)C1(O)C(F)(F)F (stereo unspecified) | -2.14% (inactive)
48 | COc1cc(C2NC(=O)NC(O)(C(F)(F)F)C2C(=O)c2cccs2)ccc1O (stereo unspecified) | -4.52% (inactive)

Row | SMILES | inhibition
49 | CCc1nnc(NC(=O)CN2CCN(CC)CC2)s1 | -8.02% (inactive)
50 | Nc1c2ccccc2nc2ccccc12 | 17.1% (inactive)
51 | Cc1cccc2nc3ccccc3cc12 | -7.86% (inactive)
52 | COCCNC(=O)c1ccc(CN2CCC(Cc3ccccc3)CC2)cc1 | -1.7% (inactive)
53 | CCOC(=O)C1CCN(C(=O)c2ccccc2NS(=O)(=O)c2ccc(C)cc2)CC1 | -7.2% (inactive)
54 | CC(Sc1nnc(N)s1)C(=O)Nc1ccc2c(c1)OCCO2 (stereo unspecified) | -3.64% (inactive)
55 | CCCNC(=O)Cn1cnc([N+](=O)[O-])n1 | -4.49% (inactive)
56 | O=[N+]([O-])c1ccc(C(O)C(CO)NC(=S)Nc2ccccc2)cc1 (stereo unspecified) | 11.5% (inactive)
57 | CCOC(=O)C(NC(C)=O)C(O)c1ccc([N+](=O)[O-])cc1 (stereo unspecified) | 3.41% (inactive)
58 | CC(Cc1ccccc1)NC(=O)Cc1ccc([N+](=O)[O-])cc1 (stereo unspecified) | -4.09% (inactive)
59 | O=C(Cc1ccccc1)NC(C(=O)O)C(O)c1ccc([N+](=O)[O-])cc1 (stereo unspecified) | 3.65% (inactive)
60 | NC(CO)C(O)c1ccc([N+](=O)[O-])cc1 (stereo unspecified) | -4.54% (inactive)
61 | O=C(O)CC(Cc1ccc(Cl)cc1)C(=O)Nc1ccc([N+](=O)[O-])cc1 (stereo unspecified) | -5.39% (inactive)
62 | Cc1ccc([N+](=O)[O-])cc1S(=O)(=O)NCc1cccnc1 | -0.437% (inactive)
63 | COc1ccc(CC(=O)NC(C)C2COc3ccccc3O2)cc1OC (stereo unspecified) | 0.47% (inactive)
64 | O=C(NNS(=O)(=O)c1ccc(Cl)cc1)c1cccc(S(=O)(=O)N2CCOCC2)c1 | 6.08% (inactive)
65 | CC1CCN(C2CC(=O)N(c3ccccc3)C2=O)CC1 (stereo unspecified) | -1.51% (inactive)
66 | CC1(C)Cc2cccc(OCC(=O)OCC(=O)NCc3ccc(F)cc3)c2O1 | 5.2% (inactive)
67 | CC1(NC(=O)c2cccc(S(=O)(=O)N3CCN(c4ccccc4)CC3)c2)CCS(=O)(=O)C1 (stereo unspecified) | -4.48% (inactive)
68 | CN1CC(C(=O)c2ccc(Cl)cc2)C(c2ccccc2)C1 (stereo unspecified) | -0.32% (inactive)
69 | CN1CC(C(=O)c2ccc(Cl)cc2)C(c2ccccc2F)C1 (stereo unspecified) | -5.31% (inactive)
70 | CN(C)Cc1cnc2ccc(Cl)cn12 | 2.3% (inactive)
71 | COc1ccc(/C=N\NS(=O)(=O)c2ccc(C)cc2)cc1COc1ccccc1[N+](=O)[O-] | 2.43% (inactive)
